# Compound activity deposited in PubChem by National Center for Advancing Translational Sciences (NCATS).
# FEN1 inh – blocks human flap endonuclease 1. Recombinant FEN1 flap cleavage, fluorescence, 15 min. 0.35% of 390,000 active. P39748. Potency, µM (doses to about 114 µM), for inactives: at the highest dose activity change, negative = inhibition, most hits filed as inhibitors; further: potency means the concentration at half of the fitted maximal effect; on the % scale 0 is the no-effect control and ±100 the full control effect; nearly all actives have a fitted effect of over 65% in size
# Target sequence (P39748 whole entry, looked up): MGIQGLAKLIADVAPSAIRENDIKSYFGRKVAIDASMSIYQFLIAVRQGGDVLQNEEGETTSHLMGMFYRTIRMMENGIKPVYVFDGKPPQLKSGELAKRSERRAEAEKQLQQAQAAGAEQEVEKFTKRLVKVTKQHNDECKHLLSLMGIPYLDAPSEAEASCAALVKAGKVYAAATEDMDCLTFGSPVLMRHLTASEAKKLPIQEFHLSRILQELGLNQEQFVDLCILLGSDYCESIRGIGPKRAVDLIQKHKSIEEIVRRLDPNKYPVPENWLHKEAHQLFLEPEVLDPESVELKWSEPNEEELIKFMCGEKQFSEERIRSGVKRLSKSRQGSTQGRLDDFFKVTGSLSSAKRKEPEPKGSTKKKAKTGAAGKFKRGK
#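 With each library titrated from low to high concentration, compounds met 10 nM FEN1 for 15 min at room temperature before 50 nM substrate was added; readings at 0 and 15 min fed four-parameter Hill curve fits.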
# Pol beta inh – blocks human DNA polymerase beta activity; 1.3% of 340,000 active; Potency, µM (top dose mostly 114 µM), inactives show at the highest dose activity change, negative = inhibition, actives largely listed as inhibitors; P06746; Pol beta primer extension/strand displacement, fluorescence kinetic; AID 485314; further: potency means the concentration at half of the fitted maximal effect; on the % scale 0 is the no-effect control and ±100 the full control effect
#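 Curves were derived by four-parameter Hill fits of normalized qHTS data. The kinetic fluorescent primer-extension read was taken at 0 and 10 min after 50 nM substrate, following a 15 min room-temperature preincubation of 10 nM enzyme with compounds.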
# POLI inh – inhibitors of human DNA polymerase iota; AID 588590; Q9UNA4; 1% of 390,000 active; Potency, µM (doses to about 115 µM), for inactives: top-dose activity, negative = inhibition, most hits filed as inhibitors; Pol iota fluorescent replication assay, 10 min; further: potency means the concentration at half of the fitted maximal effect
#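 Pol iota at 10 nM preincubated 15 min with compounds at room temperature; reaction started with fluorescent substrate, 50 nM final. Fluorescence read kinetically at 0 and 10 min; buffer-only wells as negative control.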
# WRN helicase inh – blocks human WRN helicase; Q14191; 0.46% of 360,000 active; WRN helicase unwinding, fluorescent forked duplex, kinetic; AID 651768; Potency, µM (series often up to 114 µM), for inactives: at the top dose activity change, negative = inhibition, actives largely listed as inhibitors; further: potency means the concentration at half of the fitted maximal effect; on the % scale 0 is the no-effect control and ±100 the full control effect; nearly all actives have a fitted effect of over 55% in size
#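 WRN at 20 nM final preincubated with compound 15 min at room temperature; reaction started with 100 nM fluorophore/quencher forked duplex oligonucleotide and 2 mM ATP final. Unwinding followed kinetically by red fluorescence (ex 525, em 598 nm).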
# Pol eta inh-1 – inhibitors of human DNA polymerase eta. Q9Y253. recombinant Pol eta, fluorescent DNA replication assay. Potency, µM (top dose mostly 114 µM), for inactives: at the top dose activity change, negative = inhibition, actives largely listed as inhibitors. 1.2% of 390,000 active. AID 588591; further: potency means the concentration at half of the fitted maximal effect; on the % scale 0 is the no-effect control and ±100 the full control effect
#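 Fluorescent replication assay: 50 nM final substrate added after a 15 min room-temperature compound preincubation with 10 nM enzyme. Signal taken at 0 min and again at 10 min.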
# Pol kappa inh-1 – DNA polymerase kappa (human) inhibition; Q9UBT6; Potency, µM (doses to about 107 µM), for inactives: at the highest dose activity, negative = inhibition, most hits filed as inhibitors; 0.53% of 400,000 active; purified Pol kappa, fluorescent DNA synthesis assay, 10 min; further: potency means the concentration at half of the fitted maximal effect; on the % scale 0 is the no-effect control and ±100 the full control effect
#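 Inhibition of 10 nM Pol kappa is measured by a fluorescent read-out at 0 and 10 min following addition of 50 nM substrate (final), with a 15-min room-temperature compound preincubation.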
# GALK confirm – confirmation of human galactokinase (GALK) inhibitors; shares compounds with Pol eta inh-1; purified GALK, Kinase-Glo ATP depletion luminescence; Potency, µM (series often up to 115 µM), inactives show top-dose activity, negative = inhibition, usual class: inhibitors; 70% of 150 active; AID 2015
# Target sequence (P51570 whole entry, looked up): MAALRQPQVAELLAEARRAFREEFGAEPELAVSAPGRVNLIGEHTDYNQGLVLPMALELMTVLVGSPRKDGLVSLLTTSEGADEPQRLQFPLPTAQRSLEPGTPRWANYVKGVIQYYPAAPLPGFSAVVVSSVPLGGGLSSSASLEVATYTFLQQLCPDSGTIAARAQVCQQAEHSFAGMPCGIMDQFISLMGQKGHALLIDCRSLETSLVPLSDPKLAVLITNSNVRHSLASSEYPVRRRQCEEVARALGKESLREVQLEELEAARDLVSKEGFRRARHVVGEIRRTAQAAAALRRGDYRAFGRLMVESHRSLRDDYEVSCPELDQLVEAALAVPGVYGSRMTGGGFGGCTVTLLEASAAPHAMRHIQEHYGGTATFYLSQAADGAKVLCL
# GALK redox cs – generates H2O2 by redox cycling, flagging GALK artifacts. Phenol red-HRP H2O2 redox cycling, absorbance 600 nm. Potency, µM (series often up to 115 µM), without a hit: at the highest dose activity change, negative = H2O2 signal, hits mostly inhibitors. shares compounds with Pol eta inh-1. 40% of 150 active
# HEK293 tox – HEK-293 cytotoxicity, GALK inhibitor secondary; 10% of 170 active; Potency, µM (doses to about 46.1 µM), inactives show at the highest dose activity change, negative = cytotoxicity, actives largely listed as inhibitors; AID 2547; shares compounds with Pol eta inh-1; HEK-293 viability, ATP luminescence (CellTiter-Glo), 24/48 h; further: potency means the concentration at half of the fitted maximal effect; on the % scale 0 is the no-effect control and ±100 the full control effect
# Pol kappa inh-2 – confirmation of human DNA polymerase kappa inhibitors. 76% of 920 active. shares compounds with Pol eta inh-1. purified Pol-kappa, fluorescent strand-displacement substrate. Potency, µM, actives largely listed as inhibitors. AID 720501; further: potency means the concentration at half of the fitted maximal effect
# Pol eta inh-2 – Pol eta (human) inhibition, cherry-pick confirmation | shares compounds with Pol eta inh-1 | Pol eta primer extension, TAMRA/BHQ fluorescence, 10 min | Potency, µM, actives largely listed as inhibitors | 64% of 2,600 active | AID 720502; further: potency means the concentration at half of the fitted maximal effect
# An asterisk follows results filed as active; ? = inconclusive; . = no result given; [ ] = dose if it differs, or a comment. The list is not random: actives were taken first. Their share in the collection is about 2.4%. The call rests on the fitted dose curve; in most records, active means well fitted curve in the direction sought with a large enough effect; inconclusive means small, poorly fitted or top-dose-only effect, or another doubt; inactive means no such curve, though single readings can be large; an effect the other way counts as inactive or inconclusive.
SMILES,FEN1 inh,Pol beta inh,POLI inh,WRN helicase inh,Pol eta inh-1,Pol kappa inh-1,Pol eta inh-2,others
CN1CCc2nc(N)c(C#N)c(-c3ccccc3)c2C1,-5%,-3%,?,-1%,-15%,0%,.,
Cc1cc(/C=C2\C(=O)NC(=O)N(C)C2=O)c(C)n1-c1ccc2c(c1)OCO2,-2%,?,?,-15%,?,-40%,.,
Cc1ccc2c(c1Cl)NC(C(=O)O)C1CC(Sc3ccccc3[N+](=O)[O-])C(Cl)C21 (stereo unspecified),?,?,?,-9%[11.6 µM],45µM*,?,?,
COc1cccc(C2[C@H](C)C3(CCN2C)OCCO3)c1 (stereo partly specified),-4%,-2%,66%,-15%,-5%,-8%,.,
O=S(=O)(c1ccc(Cl)cc1)c1cc(Cl)c(Cl)cc1Cl,.,.,.,.,.,-16%[60.1 µM],.,
CCc1ccc(NC(=O)CN2C(=O)C3(SCC(=O)N3c3ccc(F)c(F)c3)c3ccccc32)cc1 (stereo unspecified),-2%,1%,?,.,-11%,-15%,.,
O=C(Nc1ccc(Oc2ccc(Cl)cc2)c(Cl)c1)c1cc(I)cc(I)c1O,?,6%,?,-11%[11.6 µM],?,-25%,?,Pol kappa inh-2=13*
COc1cc2c3c(c1OC)-c1cc(O)ccc1CC3NCC2 (stereo unspecified),0%,-24%,-14%,0%,-4%,-12%,.,
O=C(Cc1ccc(S(=O)(=O)N2CCCC2)s1)N1CCN(c2ccc(F)cc2)CC1,?,32µM*,?,-2%[11.6 µM],?,?,85*,
Cc1ccc(C)c(NC(=O)c2cc[n+](C)cc2)c1,0%,45%,106%,-32%,2%,-8%,.,
Cc1cc(/C=C2/C(=O)NC(=O)N(C)C2=O)c(C)n1-c1ccccc1,-3%,-2%,-20%,1%[57.1 µM],-9%,10%,.,
COC(=O)c1c(Sc2ccccc2)c2ccccc2n1C,10%,13%,?,1%,-5%,?,.,
CCC(C)N1C(=O)/C(=C/c2ccc3c(c2)CCN3CCCCl)C(=O)NC1=S (stereo unspecified),-10%,16µM*,?,-16%[11.6 µM],16µM*,?,76*,Pol kappa inh-2=84*
COCCNC(=O)c1c(N)n(Cc2ccco2)c2nc3ccccc3nc12,-8%,11%,6%,-19%,-17%,-17%,.,
Cc1cc(C)cc(N2C(=O)NC(=O)/C(=C\C=C\c3ccco3)C2=O)c1,-13%,28µM*,22µM*,50µM*,18µM*,40µM*,30*,Pol kappa inh-2=19*
COc1nnc(-c2ccc(N3CCCCC3)c(NC(=O)c3ccc(Cl)cc3)c2)c2ccccc12,14%,-2%,41%,.,-15%,-19%,.,
COC[C@H]1OC(=O)c2coc3c2[C@@]1(C)C1=C(C3=O)[C@H]2CCC(=O)[C@@]2(C)C[C@H]1OC(C)=O,.,.,.,.,.,-14%[19.4 µM],.,
N#CC1=C(N)Oc2c(c(=O)oc3ccccc23)C1c1ccc([N+](=O)[O-])o1 (stereo unspecified),50µM*,?,?,?,20µM*,50µM*,85*,Pol kappa inh-2=38*
CC(C)Oc1ccc(C2C(C#N)=C(N)Oc3c2c(=O)oc2ccccc32)cc1 (stereo unspecified),-6%,-7%,4%,2%,?,-16%,.,
CN1C(=O)CCS(=O)(=O)[C@@H]1c1ccc(Cl)cc1,.,.,.,.,.,-7%[12 µM],.,
C=CCN1C(=O)NC(=O)C(Cc2ccc(OC)c(OC)c2)C1=O (stereo unspecified),-11%,-3%,?,?,8.9µM*,?,30*,
Cc1ccccc1N1C(=O)/C(=C/c2ccco2)C(=O)NC1=S,.,0.32µM*,.,.,.,.,.,GALK confirm=?;GALK redox cs=-26%;HEK293 tox=-1%
O=C(OC1Cc2c(O)cc(O)cc2OC1c1cc(O)c(O)c(O)c1)c1cc(O)c(O)c(O)c1 (stereo unspecified),.,.,.,.,.,0.56µM*,.,GALK confirm=9.4µM*;GALK redox cs=-10%;HEK293 tox=-7%
COCCCn1c(N)c(C(=O)NCc2ccco2)c2nc3ccccc3nc21,-10%,-35%,83%,0%,-13%,-10%,.,GALK confirm=?;GALK redox cs=-4%;HEK293 tox=?
Cc1ccc(N2C(=O)NC(=O)/C(=C/C=C/c3ccco3)C2=O)cc1,?,32µM*,11µM*,45µM*,?,20µM*,?,
O=[N+]([O-])c1ccc(Sc2nc3ccccc3o2)c([N+](=O)[O-])c1,-5%,5%,11µM*,?,50µM*,-4%,?,
Cc1cc2c(C(C)C)c(O)c(O)c(C=O)c2c(O)c1-c1c(C)cc2c(C(C)C)c(O)c(O)c(C=O)c2c1O,2.5µM*,0.56µM*,2.5µM*,.,.,11µM*,.,GALK confirm=24µM*;GALK redox cs=-9%;HEK293 tox=6%
O=C1Nc2ccccc2/C1=C/c1nc2ccccc2c(=O)n1-c1ccc(O)cc1,?,?,18µM*,?,?,?,?,
CCCCCC[C@H]1C(=O)O[C@H](C)[C@H](NC(=O)c2cccc(NC=O)c2O)C(=O)O[C@@H](C)[C@H]1OC(=O)CC(C)C,.,.,.,.,.,-2%[12 µM],.,
